Autofluor counter = compound fluorescence in toxin protease inhibitor counterscreen; AID 624483; fluorescence intensity (concentration not given with the values); compound autofluorescence counterscreen, microsphere flow cytometry; hits give high values; 360,000 compounds, 3.1% hits; in the data active = fluorescence intensity above about 16000; inconclusive = no clear call, values can overlap the other calls
Anthrax LF inh2 = Bacillus anthracis LF protease inhibitors, primary screen, biochemical, multiplex microsphere, MLPCN library | Lethal factor (Bacillus anthracis), P15917 | multiplex microsphere protease cleavage assay | inhibition, % at 10 µM | 360,000 compounds, 0.12% hits | AID 588501, 2011; also: plate controls were buffer without enzyme for full effect and enzyme alone for no effect
Target sequence (P15917 whole entry, looked up): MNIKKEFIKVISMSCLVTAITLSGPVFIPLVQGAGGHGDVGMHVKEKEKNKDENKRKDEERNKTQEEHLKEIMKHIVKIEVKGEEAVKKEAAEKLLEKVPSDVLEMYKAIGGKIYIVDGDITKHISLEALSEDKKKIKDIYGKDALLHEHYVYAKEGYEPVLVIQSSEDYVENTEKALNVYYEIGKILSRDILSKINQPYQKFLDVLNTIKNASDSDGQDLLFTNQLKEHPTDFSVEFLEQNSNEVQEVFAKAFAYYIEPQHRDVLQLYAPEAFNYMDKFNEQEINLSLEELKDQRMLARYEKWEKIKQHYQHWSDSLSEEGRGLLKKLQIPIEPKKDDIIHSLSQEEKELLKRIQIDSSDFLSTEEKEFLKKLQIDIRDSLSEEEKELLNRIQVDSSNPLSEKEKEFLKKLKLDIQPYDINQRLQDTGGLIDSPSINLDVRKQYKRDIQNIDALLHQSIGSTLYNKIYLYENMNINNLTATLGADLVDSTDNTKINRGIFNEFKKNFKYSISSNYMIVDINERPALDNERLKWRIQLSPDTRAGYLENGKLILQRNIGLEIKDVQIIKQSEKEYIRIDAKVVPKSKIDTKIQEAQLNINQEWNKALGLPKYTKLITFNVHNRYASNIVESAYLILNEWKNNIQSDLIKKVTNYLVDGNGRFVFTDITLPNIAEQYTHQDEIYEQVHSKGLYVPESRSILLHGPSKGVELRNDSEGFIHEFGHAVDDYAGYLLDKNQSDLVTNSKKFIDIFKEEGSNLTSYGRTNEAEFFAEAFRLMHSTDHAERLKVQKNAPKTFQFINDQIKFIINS
SARS 3CLpro inh = SARS-CoV 3CLpro protease inhibitors, primary screen, biochemical, quenched FRET | Replicase polyprotein 1ab (Severe acute respiratory syndrome coronavirus), P0C6X7 | recombinant SARS-CoV 3CLpro, quenched FRET peptide cleavage | 290,000 compounds, 0.14% hits | inhibition, % at 6 µM | AID 1706, 2009; in the data active = inhibition above about 12%
BoNT-F LC inh = BoNT/F light chain protease inhibitors, primary screen, biochemical, flow cytometry, MLPCN library; inhibition, % at 10 µM; Botulinum neurotoxin type F light chain protease (Clostridium botulinum); 360,000 compounds, 0.22% hits; Multiplex microsphere protease cleavage assay; AID 588497, 2011; in the data active = inhibition above about 35%, passing the limit was not always enough; inconclusive = no clear call, values can overlap the other calls; also: plate controls were buffer without enzyme for full effect and enzyme alone for no effect
BoNT A protease = BoNT/A light chain protease inhibitors, primary screen, biochemical, flow cytometry, MLPCN library | Botulinum neurotoxin type A light chain protease (Clostridium botulinum A str. ATCC 3502) | multiplex microsphere protease substrate cleavage | inhibition, % at 10 µM | 360,000 compounds, 0.17% hits; also: plate controls were buffer without enzyme for full effect and enzyme alone for no effect
DUSP3 inh = VHR1 phosphatase inhibitors, primary screen, biochemical, absorbance, uHTS; Dual specificity protein phosphatase 3 (Homo sapiens), P51452; recombinant VHR phosphatase, pNPP absorbance; inhibition, % at 13.3 µM; 290,000 compounds, 0.52% hits; AID 1654, 2009; in the data active = inhibition above about 50%
The depositor's hits bear a star. Only some compounds are listed: those with a hit (about 3.9% of all), similar ones and a draw of the others. Rule as the data show it, unless noted: active = inhibition above about 30%; inconclusive = no clear call, values can overlap the other calls; inactive = below that.

Screening CCN(CC)C(=O)C1CCN(c2ncnc3c2cnn3-c2ccc(C)cc2C)CC1 returned Autofluor counter 3693, Anthrax LF inh2 0, SARS 3CLpro inh -5, BoNT-F LC inh 7, BoNT A protease 0 and DUSP3 inh 34.
Screening COc1ccc2c(=O)c3c(=O)n(Cc4ccccc4)c(C(C)C)nc3oc2c1 returned Autofluor counter 3502, Anthrax LF inh2 inconclusive, BoNT-F LC inh -20 and BoNT A protease -5.
Nn1c(SCC(=O)Nc2ccc(Oc3ccccc3)cc2)nnc1C1CC1 was read as Autofluor counter 10756, Anthrax LF inh2 -2, SARS 3CLpro inh 2, BoNT-F LC inh -9, BoNT A protease 0 and DUSP3 inh 29.
`CN(CC(=O)Nc1ccccc1Cl)C(=O)C1CCN(C(=O)c2ccc(F)cc2)CC1` gave Autofluor counter 6841, Anthrax LF inh2 -4, BoNT-F LC inh -5 and BoNT A protease -2.
CC(C)(C)CC(C)(C)Nc1c(-c2ccc(O)cc2)nc2cnccn12 was read as Autofluor counter 16574*, Anthrax LF inh2 -2, SARS 3CLpro inh -2, BoNT-F LC inh -1 and BoNT A protease -2.
Cc1cc(NC(=O)CCN2C(=O)C3C4CCC(C4)C3C2=O)cc(C)c1Br (stereo not drawn) was read as Autofluor counter 2612, Anthrax LF inh2 1, SARS 3CLpro inh 2, BoNT-F LC inh -5, BoNT A protease 1 and DUSP3 inh -24.
C/C=C/c1ccc(OCCSc2nc(C)cc(=O)[nH]2)c(OC)c1 was read as Autofluor counter 17582*, Anthrax LF inh2 -1, SARS 3CLpro inh 3, BoNT-F LC inh -9, BoNT A protease -6 and DUSP3 inh 8.
For CC(C)CC(C(=O)NCC1CCCO1)N(C(=O)Cn1nnc(-c2ccc(F)cc2)n1)c1ccccc1F (stereo not drawn) the results were Autofluor counter 21995*, Anthrax LF inh2 -5, SARS 3CLpro inh -6, BoNT-F LC inh -9, BoNT A protease -3 and DUSP3 inh 13.
`Cc1cccc(C)c1NC(=O)CSc1nnc(-c2ccco2)n1N` gave Autofluor counter 21789*, Anthrax LF inh2 0, SARS 3CLpro inh -3, BoNT-F LC inh 0, BoNT A protease 1 and DUSP3 inh -5.
For CCOC(=O)c1c(-c2ccccc2)oc2ccc(O)c(CN3CCCC3)c12 the results were Autofluor counter 17165*, Anthrax LF inh2 -4, SARS 3CLpro inh 0, BoNT-F LC inh -7, BoNT A protease -2 and DUSP3 inh -1.
COc1ccc(CCNC(=O)Cn2nnc(-c3cccc(OC)c3OC)n2)cc1OC was read as Autofluor counter 22884*, Anthrax LF inh2 -2, SARS 3CLpro inh 6, BoNT-F LC inh -3, BoNT A protease -1 and DUSP3 inh -6.
Cc1cc(C)c(CC(=O)c2ccccc2)c(C)c1 was read as Autofluor counter 3734, Anthrax LF inh2 -6, BoNT-F LC inh 3 and BoNT A protease 0.
Screening CC(=O)c1ccc(NC(=O)CSc2ccc(-c3ccc(-n4cccn4)cc3)nn2)cc1 returned Autofluor counter 6009, Anthrax LF inh2 5, BoNT-F LC inh 6 and BoNT A protease 3.
For O=C1C2ON(c3ccccc3)C(c3ccncc3)C2C(=O)N1c1ccc(N2CCOCC2)cc1 (stereo not drawn) the results were Autofluor counter 4223, Anthrax LF inh2 -7, SARS 3CLpro inh 1, BoNT-F LC inh -1, BoNT A protease 0 and DUSP3 inh -12.
Clc1ccccc1-c1nc(-c2ccccc2)n[nH]1 was read as Autofluor counter 24108*, Anthrax LF inh2 -1, SARS 3CLpro inh 3, BoNT-F LC inh -1, BoNT A protease -1 and DUSP3 inh 3.
For COc1ccc(/C=C2\CC/C(=C\c3ccc(OC)c(OC)c3)C2=O)cc1OC the results were Autofluor counter 6628, Anthrax LF inh2 1, SARS 3CLpro inh -1, BoNT-F LC inh -4, BoNT A protease 0 and DUSP3 inh -2.
Screening Cc1ccc(Cl)cc1NC(=O)COC(=O)CSc1ccccc1 returned Autofluor counter 3783, Anthrax LF inh2 -4, BoNT-F LC inh 1 and BoNT A protease 0.
`COCCN(CCOC)C(=O)c1c[nH]c2ccc(S(=O)(=O)N(C)c3ccc(F)cc3)cc2c1=O` gave Autofluor counter 18595*, Anthrax LF inh2 3, SARS 3CLpro inh 6, BoNT-F LC inh 2, BoNT A protease 2 and DUSP3 inh 12.
`CC1CCN(S(=O)(=O)c2ccc(NC(=O)CCN3C(=O)c4ccccc4C3=O)cc2)CC1` gave Autofluor counter 19423*, Anthrax LF inh2 -5, SARS 3CLpro inh -2, BoNT-F LC inh 0, BoNT A protease 2 and DUSP3 inh 14.
COC(=O)[C@H](Cc1ccccc1)NC(=O)N1CCN(Cc2ccccc2)CC1 was read as Autofluor counter 23718*, Anthrax LF inh2 1, SARS 3CLpro inh -2, BoNT-F LC inh -2, BoNT A protease 0 and DUSP3 inh 29.
`Cn1c2ccccc2c2ncn(Cc3ccco3)c(=O)c21` gave Autofluor counter 19514*, Anthrax LF inh2 0, SARS 3CLpro inh -4, BoNT-F LC inh 1, BoNT A protease 2 and DUSP3 inh 42.
C=CCN1C(=O)[C@]2(c3ccccc31)C1CCCC=C1C(C#N)=C(N)C2(C#N)C#N (stereo partly drawn) was read as Autofluor counter 20366*, Anthrax LF inh2 -8, SARS 3CLpro inh -6, BoNT-F LC inh -2, BoNT A protease inconclusive and DUSP3 inh 17.
For Cc1cnn(CCC(=O)NNC(=S)Nc2cccc(Cl)c2)c1 the results were Autofluor counter 21961*, Anthrax LF inh2 0, SARS 3CLpro inh 0, BoNT-F LC inh 6, BoNT A protease 3 and DUSP3 inh 19.
`O=C1/C(=C/c2ccccc2)SC(=S)N1CCCC(=O)N1CCCCC1CCO` (stereo not drawn) gave Autofluor counter 4468, Anthrax LF inh2 -1, SARS 3CLpro inh 2, BoNT-F LC inh -2, BoNT A protease 1 and DUSP3 inh 51*.
For CCOc1ccc(C(=O)N/N=C/c2ccccc2[N+](=O)[O-])cc1 the results were Autofluor counter 2109, Anthrax LF inh2 0, SARS 3CLpro inh 2, BoNT-F LC inh 2, BoNT A protease 0 and DUSP3 inh 33.
`C/C(=C1/SC(N2CC(C)OC(C)C2)=NC1=O)c1ccccc1` (stereo not drawn) gave Autofluor counter 19965*, Anthrax LF inh2 -4, SARS 3CLpro inh -1, BoNT-F LC inh -1, BoNT A protease -1 and DUSP3 inh 23.
`Clc1ccccc1Nc1ncnc2c1nnn2Cc1ccccc1` gave Autofluor counter 16216*, Anthrax LF inh2 -5, SARS 3CLpro inh 4, BoNT-F LC inh -2, BoNT A protease inconclusive and DUSP3 inh -2.
